# Inconclusive results are not listed. Values without a mark were called inactive. Active and inactive are the calls of the source. Calls follow the shape of the dose curve; as a rule, active = well fitted cell-killing curve with a large enough effect; inconclusive = small, poorly fitted or top-dose-only effect; inactive = flat fitted curve, though single readings scatter.
# Assay: Cell Viability - LYMP2-015 (AID 971);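 as to activity change, negative = lower viability: 0% = DMSO only and full effect = 92 µM tetraoctylammonium bromide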
# Details: LYMP2-015 lymphoblastoid cell viability; series mostly up to 92.2 µM; activity change, negative = lower viability: at the top concentration
# How it was run: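 Human lymphoblastoid cells (2500/well) in complete medium were preincubated 5 hr at 37 C, then compound-treated 24 hr at 37 C. Intracellular ATP was read by CellTiter-Glo luminescence after 30 min at room temperature; AC50 came from Hill-equation concentration-response fits.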
# Also: nearly all actives have a fitted effect of over 55% in size.
# Potency is read from the fitted curve at half-maximal effect.
SMILES,"activity change, negative = lower viability [%]",Potency
CCCCCCc1ccc(-c2ccc(C#N)cc2)cc1,-8.57,–
Nc1cnn([C@@H]2O[C@H](CO)[C@@H](O)[C@H]2O)c(=O)n1,1.07,–
CCCCCCCCOc1ccc(C(=O)O)cc1,2.48,–
Oc1c(Cl)cc(Cl)c(Cl)c1Cl,-23.5,–
CC(C)OCC1CO1 (configuration not stated),-3.59,–
C/C(Cl)=C/CCl,-12.8,–
CCCCNCC,-14.4,–
O=c1[nH]ncc2ccccc12,-11.1,–
c1ccc(COCc2ccccc2)cc1,10.5,–
O=[N+]([O-])c1cccc(I)c1,-6.28,–
c1ccc2c(c1)ccc1ccccc12,-7.9,–
Nc1ccc(N=Nc2ccccc2)c(N)c1,-10.7,–
Cc1ccc(C(=O)O)cc1[N+](=O)[O-],-13.3,–
COc1ccc([N+](=O)[O-])cc1N,11.4,–
OCC(CO)(CBr)CBr,-7.63,–
Nc1cc(C(=O)O)c(O)c(S(=O)(=O)O)c1,-1.08,–
Oc1ccc2c(c1)OCO2,-1.62,–
c1ccncc1,-6.53,–
CC(=O)OC1CC(C)OC(C)O1 (configuration not stated),-10.8,–

SMILES,"activity change, negative = lower viability [%]",Potency
O=C(OCc1ccccc1)c1ccccc1O,5.18,–
C/C=C/C=C/C=O,–,39.8 µM (active)
CCN(CC)c1ccc2c(C)cc(=O)oc2c1,-1.99,–
c1c[nH]cn1,1.59,–
c1ccc(SCCSc2ccccc2)cc1,-5.52,–
O=C(O)/C=C/c1ccc(/C=C/C(=O)O)cc1,-5.16,–
CCCCOC(=O)COc1ccc(Cl)cc1Cl,-12.1,–
CC(=O)OC(C(=O)c1ccccc1)c1ccccc1 (configuration not stated),-9.34,–
CCCCCCN,8.4,–
CC(=O)Nc1cccc(C)c1,-7.18,–
CCC(Cl)CC(Cl)C(Cl)C(Cl)C(Cl)C(C)Cl (configuration not stated),-15.1,–
COc1ccc(C)cc1N,0.974,–
CCc1ccc(C(c2ccc(CC)cc2)C(Cl)Cl)cc1,-15.4,–
C[C@@H]1CC2(OC(O)[C@]3(C)O[C@H]23)O[C@H]2C[C@@]3(C)[C@@H]4CC[C@H]5C(C)(C)C(O[C@@H]6OC[C@@H](O)[C@H](O)[C@H]6O)CC[C@@]56C[C@@]46CC[C@]3(C)[C@@H]12 (some centres not stated),-15.5,–
O=[N+]([O-])c1ccccc1Nc1ccccc1,4.56,–
C=CC1CO1 (configuration not stated),-10.9,–
COc1cc(-c2ccc(N=C=O)c(OC)c2)ccc1N=C=O,2.15,–
CCOC(=O)C1OC1c1ccccc1 (configuration not stated),-16.8,–
COc1ccc(C(=O)Nc2ccccc2)cc1[N+](=O)[O-],-12.3,–

# Assay: Cell Viability - LYMP2-017 (AID 972); as to activity change, negative = cytotoxicity: % is scaled to controls: 0 for no effect and ±100 for the full control effect
# Details: LYMP2-017 lymphoblastoid cell viability; series mostly up to 92.2 µM; activity change, negative = cytotoxicity: at the top concentration
# How it was run: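 Human lymphoblastoid cells (2500/well) were seeded in complete medium, held 5 hr at 37 C, then exposed to compounds for 24 hr at 37 C. Intracellular ATP was read by CellTiter-Glo luminescence after 30 min at room temperature, with AC50 values from Hill-equation fits.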
SMILES,"activity change, negative = cytotoxicity [%]",Potency
CCCCCCc1ccc(-c2ccc(C#N)cc2)cc1,-2.07,–
Nc1cnn([C@@H]2O[C@H](CO)[C@@H](O)[C@H]2O)c(=O)n1,-5.05,–
CCCCCCCCOc1ccc(C(=O)O)cc1,-10.4,–
Oc1c(Cl)cc(Cl)c(Cl)c1Cl,-14.8,–
CC(C)OCC1CO1 (configuration not stated),0.556,–
C/C(Cl)=C/CCl,-0.698,–
CCCCNCC,-18.4,–
O=c1[nH]ncc2ccccc12,-17.1,–
c1ccc(COCc2ccccc2)cc1,-11.2,–
O=[N+]([O-])c1cccc(I)c1,-11.6,–
c1ccc2c(c1)ccc1ccccc12,-9.23,–
Nc1ccc(N=Nc2ccccc2)c(N)c1,-14.6,–
Cc1ccc(C(=O)O)cc1[N+](=O)[O-],-8.11,–
COc1ccc([N+](=O)[O-])cc1N,2.75,–
OCC(CO)(CBr)CBr,2.6,–
Nc1cc(C(=O)O)c(O)c(S(=O)(=O)O)c1,-12.3,–
Oc1ccc2c(c1)OCO2,-7,–
c1ccncc1,-7.35,–
CC(=O)OC1CC(C)OC(C)O1 (configuration not stated),-6.95,–

SMILES,"activity change, negative = cytotoxicity [%]",Potency
O=C(OCc1ccccc1)c1ccccc1O,-0.0594,–
C/C=C/C=C/C=O,–,31.6 µM (active)
CCN(CC)c1ccc2c(C)cc(=O)oc2c1,-27.6,–
c1c[nH]cn1,-10.1,–
c1ccc(SCCSc2ccccc2)cc1,-7.42,–
O=C(O)/C=C/c1ccc(/C=C/C(=O)O)cc1,-11,–
CCCCOC(=O)COc1ccc(Cl)cc1Cl,-3.09,–
CC(=O)OC(C(=O)c1ccccc1)c1ccccc1 (configuration not stated),-3.82,–
CCCCCCN,-8.67,–
CC(=O)Nc1cccc(C)c1,-20.1,–
CCC(Cl)CC(Cl)C(Cl)C(Cl)C(Cl)C(C)Cl (configuration not stated),-10.1,–
COc1ccc(C)cc1N,-1.07,–
CCc1ccc(C(c2ccc(CC)cc2)C(Cl)Cl)cc1,-3.14,–
C[C@@H]1CC2(OC(O)[C@]3(C)O[C@H]23)O[C@H]2C[C@@]3(C)[C@@H]4CC[C@H]5C(C)(C)C(O[C@@H]6OC[C@@H](O)[C@H](O)[C@H]6O)CC[C@@]56C[C@@]46CC[C@]3(C)[C@@H]12 (some centres not stated),-29.2,–
O=[N+]([O-])c1ccccc1Nc1ccccc1,-18.8,–
C=CC1CO1 (configuration not stated),-10.1,–
COc1cc(-c2ccc(N=C=O)c(OC)c2)ccc1N=C=O,-13.7,–
CCOC(=O)C1OC1c1ccccc1 (configuration not stated),1.37,–

# Assay: Cell Viability - LYMP2-019 (AID 973);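 as to activity change, negative = cytotoxicity: 0% = DMSO alone and full effect = 92 µM tetraoctylammonium bromide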
# Details: LYMP2-019 lymphoblastoid cell line viability; series mostly up to 92.2 µM; activity change, negative = cytotoxicity: at the top concentration
# How it was run: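 Human lymphoblastoid cells were seeded at 2500 cells/well, preincubated 5 hr at 37 C, then exposed to compounds for 24 hr at 37 C in complete medium. Intracellular ATP was measured by CellTiter-Glo luminescence; AC50 from Hill fits.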
SMILES,"activity change, negative = cytotoxicity [%]",Potency
CCCCCCc1ccc(-c2ccc(C#N)cc2)cc1,-6.39,–
Nc1cnn([C@@H]2O[C@H](CO)[C@@H](O)[C@H]2O)c(=O)n1,7.76,–
CCCCCCCCOc1ccc(C(=O)O)cc1,-15.4,–
Oc1c(Cl)cc(Cl)c(Cl)c1Cl,-9.07,–
CC(C)OCC1CO1 (configuration not stated),-11.5,–
C/C(Cl)=C/CCl,-1.69,–
CCCCNCC,-3.08,–
O=c1[nH]ncc2ccccc12,-3.06,–
c1ccc(COCc2ccccc2)cc1,-1.64,–
O=[N+]([O-])c1cccc(I)c1,-7.08,–
c1ccc2c(c1)ccc1ccccc12,-12.5,–
Nc1ccc(N=Nc2ccccc2)c(N)c1,-12.3,–
Cc1ccc(C(=O)O)cc1[N+](=O)[O-],2.79,–
COc1ccc([N+](=O)[O-])cc1N,-3.31,–
OCC(CO)(CBr)CBr,-10.4,–
Nc1cc(C(=O)O)c(O)c(S(=O)(=O)O)c1,-5.94,–
Oc1ccc2c(c1)OCO2,-1.68,–
c1ccncc1,-8.67,–
CC(=O)OC1CC(C)OC(C)O1 (configuration not stated),-3.32,–

SMILES,"activity change, negative = cytotoxicity [%]",Potency
O=C(OCc1ccccc1)c1ccccc1O,-1.54,–
C/C=C/C=C/C=O,–,39.8 µM (active)
CCN(CC)c1ccc2c(C)cc(=O)oc2c1,-19.5,–
c1c[nH]cn1,-2.59,–
c1ccc(SCCSc2ccccc2)cc1,-3.83,–
O=C(O)/C=C/c1ccc(/C=C/C(=O)O)cc1,-2.06,–
CCCCOC(=O)COc1ccc(Cl)cc1Cl,-15.7,–
CC(=O)OC(C(=O)c1ccccc1)c1ccccc1 (configuration not stated),5.31,–
CCCCCCN,2.42,–
CC(=O)Nc1cccc(C)c1,-6.01,–
CCC(Cl)CC(Cl)C(Cl)C(Cl)C(Cl)C(C)Cl (configuration not stated),-5.65,–
COc1ccc(C)cc1N,-9.56,–
CCc1ccc(C(c2ccc(CC)cc2)C(Cl)Cl)cc1,-6.68,–
O=[N+]([O-])c1ccccc1Nc1ccccc1,-8.95,–
C=CC1CO1 (configuration not stated),-9.82,–
COc1cc(-c2ccc(N=C=O)c(OC)c2)ccc1N=C=O,-4.41,–
CCOC(=O)C1OC1c1ccccc1 (configuration not stated),-6.14,–
COc1ccc(C(=O)Nc2ccccc2)cc1[N+](=O)[O-],-26.4,–

# Source: PubChem BioAssay (NCATS)
